Experimental data reported in PubChem BioAssay (Tox21).
“And” between values parts separate entries of the source, which are not always exact repeats. Identical values can stand only once. Results filed as inconclusive are left out. A structure can be active in one record and inactive in another. The source made the active and inactive calls. Unless noted, the call rests on the fitted dose curve; in most records, active means well fitted curve in the direction sought with a large enough effect in the repeat runs; inconclusive means weak or mixed curves; inactive means no such curve, though single readings can be large; an effect the other way counts as inactive or inconclusive.

Tests used:
[1] = target: Thyrotropin receptor (Homo sapiens) (UniProt P16473); assay: qHTS assay to identify small molecule antagonists of the thyroid stimulating hormone receptor (TSHR) signaling pathway (AID 1259385; calls by dose curve; further: nearly all actives have a fitted effect of over 20% in size)
Chain of Thyrotropin receptor (Homo sapiens) (P16473 whole entry, looked up): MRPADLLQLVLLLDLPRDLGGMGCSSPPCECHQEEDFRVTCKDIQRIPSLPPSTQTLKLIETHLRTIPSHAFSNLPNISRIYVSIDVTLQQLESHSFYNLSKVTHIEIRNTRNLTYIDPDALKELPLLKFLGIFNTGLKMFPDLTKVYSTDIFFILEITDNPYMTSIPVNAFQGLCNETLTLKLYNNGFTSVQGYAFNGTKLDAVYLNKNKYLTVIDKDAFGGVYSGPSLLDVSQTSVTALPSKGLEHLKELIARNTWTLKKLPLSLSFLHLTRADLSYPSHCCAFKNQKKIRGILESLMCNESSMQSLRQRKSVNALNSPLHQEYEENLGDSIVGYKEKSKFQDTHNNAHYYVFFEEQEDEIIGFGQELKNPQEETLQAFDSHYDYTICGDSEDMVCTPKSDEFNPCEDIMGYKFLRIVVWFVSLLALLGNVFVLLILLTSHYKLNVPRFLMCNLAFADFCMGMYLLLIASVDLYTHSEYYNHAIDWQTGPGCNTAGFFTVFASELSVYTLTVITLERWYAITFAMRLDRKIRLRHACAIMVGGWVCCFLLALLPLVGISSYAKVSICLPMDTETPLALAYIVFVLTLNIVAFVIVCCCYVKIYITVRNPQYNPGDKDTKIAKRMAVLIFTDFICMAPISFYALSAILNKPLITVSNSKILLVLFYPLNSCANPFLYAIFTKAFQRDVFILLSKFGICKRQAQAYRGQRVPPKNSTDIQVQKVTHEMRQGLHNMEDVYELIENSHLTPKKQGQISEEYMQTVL
Summary of the method: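 TSHR-HEK293 cells (800/well) plated 18 h, then compounds with Ro20-1724 and TSH at 1.5 ng/mL final, 30 min at room temperature. cAMP quantified by HTRF (cAMP-d2/anti-cAMP-cryptate, 1 h); 15 concentrations in triplicate.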

[2] = qHTS assay to identify small molecule agonists of the estrogen receptor alpha (ER-alpha) signaling pathway in the presence of an antagonist - cell viability counter screen (AID 1259386);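 further: cells exposed to compounds for 22 h at 37 °C before the viability read; nearly all actives have a fitted effect of over 30% in size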; further: potency means the concentration at half of the fitted maximal effect; on activity change, negative = cytotoxicity: series mostly up to about 92 µM
Summary of the method: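 Using estrogen-depleted VM7Luc4E2 cells, the 15-concentration compound series was applied together with 10.0nM ICI-182,780 and incubated 22hr at 37C/5% CO2. Cell viability was then scored by CellTiter-Fluor.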

[3] = target: Progesterone receptor (Homo sapiens) (UniProt P06401); assay: qHTS assay to identify small molecule agonists of the progesterone receptor (PR) signaling pathway (AID 1346784; calls by dose curve; further: nearly all actives have a fitted effect of over 30% in size)
Chain of Progesterone receptor (Homo sapiens) (P06401 whole entry, looked up): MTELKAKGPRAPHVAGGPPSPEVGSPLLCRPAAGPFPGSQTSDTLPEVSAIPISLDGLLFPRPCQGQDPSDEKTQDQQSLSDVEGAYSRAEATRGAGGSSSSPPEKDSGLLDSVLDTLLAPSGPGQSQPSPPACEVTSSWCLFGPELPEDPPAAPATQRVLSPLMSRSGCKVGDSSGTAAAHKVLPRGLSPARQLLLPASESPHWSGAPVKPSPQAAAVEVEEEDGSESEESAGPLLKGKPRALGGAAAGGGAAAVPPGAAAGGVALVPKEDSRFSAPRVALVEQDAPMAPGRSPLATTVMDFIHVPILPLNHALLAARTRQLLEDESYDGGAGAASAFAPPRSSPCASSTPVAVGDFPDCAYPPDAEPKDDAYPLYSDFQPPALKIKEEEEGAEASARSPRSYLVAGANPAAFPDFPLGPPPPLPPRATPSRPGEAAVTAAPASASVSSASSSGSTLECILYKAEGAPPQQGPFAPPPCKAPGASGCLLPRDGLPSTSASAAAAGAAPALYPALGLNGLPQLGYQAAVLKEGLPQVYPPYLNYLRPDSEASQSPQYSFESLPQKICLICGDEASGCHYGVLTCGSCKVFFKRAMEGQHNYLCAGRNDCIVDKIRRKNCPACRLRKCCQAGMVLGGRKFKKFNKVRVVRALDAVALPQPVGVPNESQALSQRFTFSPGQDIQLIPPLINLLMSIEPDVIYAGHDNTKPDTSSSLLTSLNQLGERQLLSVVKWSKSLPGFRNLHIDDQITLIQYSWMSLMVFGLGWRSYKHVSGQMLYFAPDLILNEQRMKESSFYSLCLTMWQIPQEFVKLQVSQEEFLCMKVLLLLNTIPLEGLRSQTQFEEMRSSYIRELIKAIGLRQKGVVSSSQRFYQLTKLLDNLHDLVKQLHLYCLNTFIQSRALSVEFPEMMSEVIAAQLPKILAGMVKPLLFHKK
Summary of the method: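 Using charcoal-stripped serum (2%) to limit endogenous steroids, PR-UAS-bla HEK 293T cells received compounds for 16 hr at 37C after 6 hr plating; beta-lactamase FRET fluorescence was recorded following 2 hr substrate loading at room temperature.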

[4] = target: Progesterone receptor (Homo sapiens) (UniProt P06401); assay: qHTS assay to identify small molecule antagonists of the progesterone receptor (PR) signaling pathway (AID 1346795; active means well fitted inhibition curve with a large enough effect in the signal ratio in the repeat runs, not every such curve was filed as active; the % refers to the signal ratio; further: potency means the concentration at half of the fitted maximal effect)
Summary of the method: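 Inhibition of R5020-induced (1 nM final) beta-lactamase reporter signal in PR-UAS-bla HEK293T cells was scored by FRET fluorescence after overnight (16 hr) compound treatment.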

[5] = qHTS assay to identify small molecule antagonists of the progesterone receptor (PR) signaling pathway - cell viability counter screen (AID 1346798); further: nearly all actives have a fitted effect of over 50% in size; further: potency means the concentration at half of the fitted maximal effect; on activity change, negative = cytotoxicity: series mostly up to about 92 µM
Summary of the method: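 ATP content as viability readout: CellTiter-Glo luminescence, 30 min room temperature, in PR-UAS-bla HEK293T cells after 16 hr compound/R5020 treatment at 37C and 5% CO2.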

[6] = qHTS assay to identify small molecule agonists of the progesterone receptor (PR) signaling pathway - cell viability counter screen (AID 1346799; calls by dose curve; further: nearly all actives have a fitted effect of over 45% in size; further: potency means the concentration at half of the fitted maximal effect)
Summary of the method: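 Cytotoxicity in PR-bla HEK293T cells: 16 h compound, 37C; CellTiter-Glo added post-FRET read; luminescence after 30 min RT.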

[7] = qHTS assay to identify small molecule antagonists of the TGF-beta/Smad signaling pathway - cell viability counter screen (AID 1346824); further: nearly all actives have a fitted effect of over 50% in size
Summary of the method: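 SBE-bla HEK 293T cells, incubated overnight, then compound plus 0.25 ng/mL TGF-beta1 (stock added) for 5 hr at 37 C. Viability was read in the same wells by CellTiter-Glo luminescence after 30 min at room temperature.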

[8] = qHTS assay to identify small molecule agonists of the TGF-beta/Smad signaling pathway - cell viability counter screen (AID 1346829); further: top concentration of the series differs between compounds; nearly all actives have a fitted effect of over 45% in size
Summary of the method: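 After overnight seating at 37 C and 5% CO2, reporter cells got compounds for 5 hr and FRET substrate for 2 hr; cell viability then came from CellTiter-Glo luminescence.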

[9] = qHTS assay to identify small molecule agonists of the TGF-beta/Smad signaling pathway (AID 1346859; active means well fitted activation curve with a large enough effect in the signal ratio in the repeat runs, not every such curve was filed as active; the % refers to the signal ratio; further: series mostly up to about 77 µM)
Summary of the method: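 Stable Smad binding element-beta-lactamase HEK 293T cells; 5 hr compound exposure at 37 C under 5% CO2; 2 hr room-temperature substrate step; fluorescence excited at 405 nm, collected at 460 nm and 530 nm.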

[10] = target: Thyrotropin-releasing hormone receptor (Homo sapiens) (UniProt P34981); assay: qHTS assay to identify small molecule antagonists of the thyrotropin-releasing hormone receptor (TRHR) signaling pathway (AID 1346877; active means well fitted inhibition curve with a large enough effect in the repeat runs, not every such curve was filed as active; further: series mostly up to about 51 µM)
Chain of Thyrotropin-releasing hormone receptor (Homo sapiens) (P34981 whole entry, looked up): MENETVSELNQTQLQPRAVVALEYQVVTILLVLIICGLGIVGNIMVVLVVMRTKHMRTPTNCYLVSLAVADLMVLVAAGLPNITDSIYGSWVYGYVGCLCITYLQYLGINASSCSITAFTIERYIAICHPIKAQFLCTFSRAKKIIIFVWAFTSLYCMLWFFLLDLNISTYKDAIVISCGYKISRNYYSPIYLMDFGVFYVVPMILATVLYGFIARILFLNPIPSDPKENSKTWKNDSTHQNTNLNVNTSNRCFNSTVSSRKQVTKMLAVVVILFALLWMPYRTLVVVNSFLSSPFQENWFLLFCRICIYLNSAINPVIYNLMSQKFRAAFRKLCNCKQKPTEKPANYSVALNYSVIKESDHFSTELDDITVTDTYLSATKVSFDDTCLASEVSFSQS
Summary of the method: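 Calcium signal in dye-loaded TRHR/HEK293 cells; compounds added 5 min before TRH (1 nM final); fluorescence monitored 3 min at 1 s steps.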

[11] = target: Thyrotropin-releasing hormone receptor (Homo sapiens) (UniProt P34981); assay: qHTS assay to identify small molecule agonists of the thyrotropin-releasing hormone receptor (TRHR) signaling pathway (AID 1346891; calls by dose curve;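 further: HEK293 cells expressing TRHR with calcium dye readout; series mostly up to about 58 µM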)
Summary of the method: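 In 1536-format, 1500 TRHR-Hek293 cells per well grew 18 h, took up calcium dye for 2 h at 37 °C, received compound, and were read kinetically; 15-point titrations, triplicates.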

[12] = Caspase-3/7 induction in HepG2 cells by small molecules, qHTS assay (AID 1346978); further: nearly all actives have a fitted effect of over 15% in size
Summary of the method: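 Wild-type HepG2 cells, 2,000/well, settled 5 hr at 37 C and 5% CO2, then compound-treated for 17 hr; caspase-3/7 activity read by luminescent Caspase-Glo 3/7 after 30 min at room temperature.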

[13] = Caspase-3/7 induction in CHO-K1 cells by small molecules, qHTS cell viability counter screen (AID 1346979); further: nearly all actives have a fitted effect of over 35% in size; further: potency means the concentration at half of the fitted maximal effect
Summary of the method: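 To flag cytotoxic compounds, treated CHO-K1 wild-type cells were given CellTiter-Fluor at 16hr and read fluorescently after 1hr at 37C; the caspase-3/7 luminescence was measured in these same wells.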

[14] = Caspase-3/7 induction in CHO-K1 cells by small molecules, qHTS assay (AID 1346980); further: nearly all actives have a fitted effect of over 15% in size
Summary of the method: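 Wild-type CHO-K1 cells exposed to compounds for 17hr at 37 C, 5% CO2. Caspase-3/7 activity then measured by Caspase-Glo 3/7 luminescence after 30min at room temperature.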

[15] = Caspase-3/7 induction in HepG2 cells by small molecules, qHTS cell viability counter screen (AID 1346981); further: series mostly up to about 92 µM; nearly all actives have a fitted effect of over 30% in size
Summary of the method: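 After a 5-hr attachment period at 37 C and 5% CO2, wild-type HepG2 cells received compounds in DMSO. Sixteen hours later CellTiter-Fluor was dispensed and the fluorescent signal quantified after a further hour.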

[16] = target: Nuclear receptor subfamily 1 group I member 2 (Homo sapiens) (UniProt O75469); assay: Human pregnane X receptor (PXR) small molecule agonists, qHTS assay (AID 1346982); further: nearly all actives have a fitted effect of over 35% in size; further: potency means the concentration at half of the fitted maximal effect
Chain of Nuclear receptor subfamily 1 group I member 2 (Homo sapiens) (O75469 whole entry, looked up): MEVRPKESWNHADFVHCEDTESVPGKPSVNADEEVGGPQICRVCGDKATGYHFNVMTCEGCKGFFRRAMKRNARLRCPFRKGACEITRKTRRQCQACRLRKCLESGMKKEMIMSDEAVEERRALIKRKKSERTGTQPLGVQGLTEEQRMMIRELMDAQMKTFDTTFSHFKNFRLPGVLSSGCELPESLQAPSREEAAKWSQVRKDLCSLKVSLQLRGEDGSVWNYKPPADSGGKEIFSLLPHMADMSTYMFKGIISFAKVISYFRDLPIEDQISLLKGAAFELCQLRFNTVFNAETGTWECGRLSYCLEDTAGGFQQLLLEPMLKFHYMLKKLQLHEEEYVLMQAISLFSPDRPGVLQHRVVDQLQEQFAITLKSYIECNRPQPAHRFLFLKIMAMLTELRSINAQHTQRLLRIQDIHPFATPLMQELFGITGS
Summary of the method: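 Tox21 qHTS; PXR-Luc HepG2; compounds pinned from DMSO; 24 hr, 37 C; ONE-Glo luciferase detection, 30 min room temperature.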

[17] = target: Nuclear receptor subfamily 1 group I member 2 (Rattus norvegicus) (UniProt Q9R1A7); assay: Rat pregnane X receptor (rPXR) activation by small molecules, qHTS assay (AID 1346983); settings: rPXR luciferase reporter cells, One-Glo luminescence, 24 h; max activation: stronger effect = higher value; further: nearly all actives have a fitted effect of over 20% in size
Chain of Nuclear receptor subfamily 1 group I member 2 (Rattus norvegicus) (Q9R1A7 whole entry, looked up): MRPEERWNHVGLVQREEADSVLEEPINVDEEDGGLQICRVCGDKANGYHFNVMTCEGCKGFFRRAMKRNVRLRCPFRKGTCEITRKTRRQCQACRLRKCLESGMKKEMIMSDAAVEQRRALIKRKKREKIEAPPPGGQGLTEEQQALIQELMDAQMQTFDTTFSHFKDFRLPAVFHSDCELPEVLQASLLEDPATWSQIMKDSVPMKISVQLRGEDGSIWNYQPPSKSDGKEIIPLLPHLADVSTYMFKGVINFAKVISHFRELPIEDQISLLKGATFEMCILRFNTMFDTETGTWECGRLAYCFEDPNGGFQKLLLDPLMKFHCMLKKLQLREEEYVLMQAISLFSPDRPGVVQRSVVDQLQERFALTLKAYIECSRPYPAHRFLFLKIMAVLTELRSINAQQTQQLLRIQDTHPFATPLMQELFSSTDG
Summary of the method: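 Cell-based rPXR activation assay: rPXR cells, 2,000 per well, rested 5hr at 37 C, then exposed to compounds in DMSO for 24 hr at 37 C. Luciferase activity read by One-Glo luminescence after 30 min at room temperature.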

[18] = target: Nuclear receptor subfamily 1 group I member 2 (Homo sapiens) (UniProt O75469); assay: CYP3A4 induction through human pregnane X receptor (PXR) by small molecules, qHTS assay (AID 1346984); further: nearly all actives have a fitted effect of over 40% in size
Summary of the method: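 Cells (DPX-2; HepG2 with PXR element plus CYP3A4-promoter luciferase) settled 5hr, then were treated 24hr at 37C. A 3hr, 3uM-final Luciferin-IPA step preceded luminescence measurement with One-Glo.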

[19] = target: Nuclear receptor subfamily 1 group I member 2 (Homo sapiens) (UniProt O75469); assay: Human pregnane X receptor (PXR) activation by small molecules, qHTS assay (AID 1346985); further: nearly all actives have a fitted effect of over 40% in size
Summary of the method: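 DPX-2 cells (HepG2 co-transfected with a PXR response element and a CYP3A4-promoter luciferase construct) were seeded at 2,000 per well, rested 5 hr at 37C, then exposed to DMSO-dissolved compounds for 24 hr. Activation was read as luciferase luminescence.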

[20] = Human pregnane X receptor (PXR) small molecule agonists, qHTS cell viability counter screen (AID 1346977); further: nearly all actives have a fitted effect of over 50% in size
Summary of the method: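 Readout is CellTiter-Fluor fluorescence from PXR-Luc HepG2 cells. Plated cells rested 5hr, then were treated with compounds for 24hr at 37C and 5% CO2, with reagent present during the last hour.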
On the % scale 0 is the no-effect control and ±100 the full control effect.

CCCCC(CC)COCC1CO1 (stereo not given)
inactive: Potency [1] | Potency [2] | Potency [3] | Potency [4] | Potency [5] | Potency [6] | Potency [7] | Potency [8] | outcome [9] | Potency [10] | Potency [11] | Potency [12] | Potency [13] | Potency [14] | Potency [15] | Potency [16]

CC1=CCC(C(C)(C)O)CC1 (stereo not given)
inactive: Potency [1] | Potency [2] | Potency [3] | Potency [4] | Potency [5] | Potency [6] | Potency [8] | outcome [9] | Potency [10] | Potency [11] | Potency [12] | Potency [13] | Potency [14] | Potency [15] | max activation [17] -1.16% | Potency [18] | Potency [19]
54.8 µM (active) and inactive: Potency [16]

COC(C)COC(C)COC(C)CO (stereo not given)
inactive: Potency [1] | Potency [2] | Potency [3] | Potency [4] | Potency [5] | Potency [6] | Potency [7] | Potency [8] | outcome [9] | Potency [10] | Potency [11] | Potency [20] | Potency [12] | Potency [13] | Potency [14] | Potency [16]

CC(CCC(=O)O)(c1ccc(O)cc1)c1ccc(O)cc1
inactive: Potency [1] | Potency [2] | Potency [3] | Potency [4] | Potency [5] | Potency [6] | Potency [7] | Potency [8] | outcome [9] | Potency [10] | Potency [11] | Potency [20] | Potency [12] | Potency [13] | Potency [14] | Potency [15] | Potency [16]

CC(C(=O)O)c1cccc(C(=O)c2ccccc2)c1 (stereo not given)
inactive: Potency [1] | Potency [2] | Potency [3] | Potency [4] | Potency [5] | Potency [6] | Potency [7] | Potency [8] | Potency [10] | Potency [11] | Potency [12] | Potency [13] | Potency [14] | Potency [15]

COC(=O)c1ccccc1
inactive: Potency [1] | Potency [2] | Potency [3] | Potency [4] | Potency [5] | Potency [6] | Potency [8] | outcome [9] | Potency [10] | Potency [11] | Potency [12] | Potency [13] | Potency [14] | Potency [16]

O=C(/C=C/c1ccccc1)OCc1ccccc1
inactive: Potency [1] | Potency [2] | Potency [3] | Potency [4] | Potency [5] | Potency [6] | Potency [7] | Potency [8] | outcome [9] | Potency [10] | Potency [11] | Potency [12] | Potency [13] | Potency [14] | Potency [15] | Potency [16] | max activation [17] -0.887% | Potency [19]

Cn1cnc([N+](=O)[O-])c1Sc1ncnc2nc[nH]c12
3.83 µM (active) and inactive: Potency [6]
inactive: Potency [1] | Potency [2] | Potency [3] | Potency [4] | Potency [5] | Potency [7] | Potency [8] | outcome [9] | Potency [10] | Potency [11] | Potency [12] | Potency [14] | Potency [16]
active: Potency [13] 51.1 µM

O=C(Nc1ccc([N+](=O)[O-])cc1Cl)c1cc(Cl)ccc1O
inactive: Potency [1] | activation [3] 2.96% [at 19 µM] | activity change, negative = cytotoxicity [5] -2.12% [at 18.9 µM] | Potency [12] | Potency [14]
active: Potency [2] 1.37 µM and 1.3 µM | Potency [4] 30.6 µM | Potency [5] 30.6 µM | Potency [13] 2.17 µM and 2.59 µM | Potency [16] 686 nM and 291 nM

C=CC(C)(CCC=C(C)C)OC(C)=O (stereo not given)
inactive: Potency [1] | Potency [2] | Potency [3] | Potency [4] | Potency [5] | Potency [6] | Potency [7] | Potency [8] | outcome [9] | Potency [10] | Potency [11] | Potency [20] | Potency [12] | Potency [13] | Potency [14] | Potency [16]

O=C(OCc1ccccc1)c1ccccc1O
inactive: Potency [1] | Potency [2] | Potency [3] | Potency [4] | Potency [5] | Potency [6] | Potency [7] | Potency [8] | outcome [9] | Potency [10] | Potency [11] | Potency [20] | Potency [12] | Potency [13] | Potency [14] | Potency [15] | Potency [16]

c1ccncc1
inactive: Potency [1] | Potency [2] | Potency [3] | Potency [4] | Potency [5] | Potency [6] | Potency [7] | Potency [8] | outcome [9] | Potency [10] | Potency [11] | Potency [20] | Potency [12] | Potency [13] | Potency [14] | Potency [15] | Potency [16]

OC(CCl)CCl
inactive: Potency [1] | Potency [2] | Potency [3] | Potency [4] | Potency [5] | Potency [6] | Potency [7] | Potency [8] | outcome [9] | Potency [20] | Potency [12] | Potency [13] | Potency [14] | Potency [15] | Potency [16]

S=C(NC1CCCCC1)NC1CCCCC1
inactive: Potency [1] | Potency [2] | Potency [3] | Potency [7] | Potency [8] | outcome [9] | Potency [20] | Potency [12] | Potency [14] | Potency [15]
active: Potency [4] 3.44 µM | Potency [5] 6 µM and 3.86 µM | Potency [6] 7.7 µM | Potency [13] 60 µM and 43.3 µM | Potency [16] 26.8 µM and 19.3 µM

Oc1ccc(O)cc1
54.2 µM (active) and inactive: Potency [16]
active: Potency [13] 43 µM and 68.6 µM
inactive: Potency [1] | Potency [2] | Potency [3] | Potency [4] | Potency [5] | Potency [6] | Potency [7] | Potency [8] | outcome [9] | Potency [10] | Potency [11] | Potency [20] | Potency [12] | Potency [14] | Potency [15]
